# In ChEMBL document CHEMBL1157539, “Thousands of chemical starting points for antimalarial lead identification” (Nature, 2010):
# Legend:
# Format in all cases: functional
# [1] = test system: Plasmodium falciparum; test: GSK_TCMDC: Inhibition of Plasmodium falciparum 3D7 in whole red blood cells, using parasite LDH activity as an index of growth. Test compounds present at 2uM
# [2] = test system: Plasmodium falciparum; test: GSK_TCMDC: Inhibition of Plasmodium falciparum Dd2 in whole red blood cells, using parasite LDH activity as an index of growth. Test compounds present at 2uM
# [3] = test system: HepG2; test: GSK_TCMDC: Percent inhibition of human HepG2 cell line. Test compounds present at 10uM.
SMILES,Inhibition [1] [%],Inhibition [2] [%],Inhibition [3] [%]
N#Cc1ccc(N2C[C@@H](OCc3ccccc3)C[C@H]2C(=O)NCCC(c2ccccc2)c2ccccc2)c2ccccc12,93,96,11
COc1ccc(CC2(c3ccc(F)cc3)N=C(N)N(CCCc3ccc4c(c3)OCO4)C2=O)cc1.O=C(O)C(F)(F)F (configuration not stated),98,97,60
N#CCCn1nc(-c2ccc(Cl)cc2)c2c(c1=O)CCCC2,94,32,0
Cc1noc(C)c1-c1cccc(CNCc2cccc(-c3ccc(-c4nc5ccccc5[nH]4)cc3)c2)c1.O=C(O)C(F)(F)F,100,76,27
CC(C)(CN)c1nc(-c2ccc(Cl)c(O)c2)c(-c2ccncc2)[nH]1.Cl,97,98,34
CS(=O)(=O)Nc1cccc(-c2cnc3[nH]cc(-c4ccc(C(=O)O)c(F)c4)c3c2)c1,99,76,27
CC(C)NCc1cccc(-c2ccc(-c3nc4ccccc4[nH]3)cc2)c1.O=C(O)C(F)(F)F,100,66,4
Cc1ccc(NC(=O)NC2CCN(c3ccnc4ccccc34)C2)cc1.O=C(O)C(F)(F)F (configuration not stated),99,48,7
COc1ccc(C(=O)O)cc1OCc1ccccc1,99,0,0
COc1ccc(CNC(=O)c2cnc3c(O)cccc3c2Nc2cccc(NC(=O)c3ccc(Cl)c(Cl)c3)c2)cc1.O=C(O)C(F)(F)F,96,89,54
Cc1ccc2sc(N(CCCn3ccnc3)C(=O)c3ccco3)nc2c1C.Cl,93,98,9
COc1ccc2c(NN=Cc3ccccc3Cl)ccnc2c1,99,46,10
CC(=O)Oc1cc(OCc2ccccc2)c(OC(C)=O)c(OCc2ccccc2)c1,94,78,11
COc1ccc2c(=NN=Cc3cccc(F)c3)cc(C)[nH]c2c1,100,100,17
CN(C)c1cc(NC(=O)Nc2ccc(SC(F)(F)F)cc2)c2ccccc2n1,100,100,22
COc1ccc2ncc(F)c([C@H](O)CN3CCC(NCc4cc5c(cn4)OCCO5)CC3)c2c1.Cl,100,97,5
Nc1nccc2ccc(-c3cccc(O)c3)cc12,95,71,43
COc1ccc(CN2CCC(CNCCc3c(Cl)cccc3Cl)CC2)cc1.O=C(O)C(F)(F)F,98,69,45
N=C(N)Nc1nc(CCCCCCCCc2csc(NC(=N)N)n2)cs1,100,28,27
FC(F)(F)c1ccc(CNC2CCN(CC3CCCCC3)CC2)cc1.O=C(O)C(F)(F)F,87,5,4
O=C(NCc1ccc(F)cc1)c1cnc(N2CCN(c3ccncc3)CC2)c(Cl)c1.O=C(O)C(F)(F)F,98,44,30
CC1CCN(C(=O)CSc2nc(-c3ccc(C(C)C)cc3)no2)CC1,98,84,0
Cc1ccc(O)cc1Nc1ccnc2ccc(-c3cccc(CN(C)C)c3)cc12,100,99,0
CCN(CC)CCN(Cc1ccc(-c2ccc(C(F)(F)F)cc2)cc1)C(=O)Cn1c(CCc2ccc(F)c(F)c2)cc(=O)c2ccccc21.O=C(O)C(O)C(O)C(=O)O,95,26,23
CCCCc1cc(NCc2ccncc2)nc(Nc2cccc(OC)c2)n1,100,56,41
O=C(CCCCCNC(=O)c1ccc(O)c(-c2ccc(Cl)c(Cl)c2)c1)NCCN1CCOCC1,95,0,0
COCCNCc1cccc(-c2ccc3c(Nc4ccc(F)cc4Cl)ccnc3c2)c1,100,100,8
CC(C)(C)c1nn(-c2ccccc2)c2[nH]c(=O)c(CNCc3ccccc3)cc12,90,91,5
CC(C)COc1ccc(Cl)cc1Cc1ccc(-c2nc3ccc(F)cc3[nH]2)o1,97,49,35
